Inconclusive results are not listed. Calls of active or inactive are those of the source. How the source made its calls, unless noted: active means hit-call score of the fitted dose curve at least 0.9, where 1 is the maximum; inconclusive means response in the unintended direction; inactive means score below 0.9.
Experiments:
[1] = Tanguay_ZF_120hpf_JAW_legacy: (Legacy) Oregon State University Tanguay Lab 120 Hour Post-fertilization zebrafish Assay for Jaw Malformation (AID 2283638);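 on AC50: active means more embryos with jaw malformation than DMSO controls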
Summary of the method: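 Dechorionated Tropical 5D wild-type zebrafish embryos, one per well, exposed statically from 6 hpf to 120 hpf at 28C in 0.64% DMSO. Jaw malformation was scored by brightfield microscopy as present or absent. It was not scored in dead embryos.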

[2] = Tanguay_ZF_120hpf_OTIC_legacy: (Legacy) Oregon State University Tanguay Lab 120 Hour Post-fertilization zebrafish Assay for Otic Vesicle Malformation (AID 2283639)
Summary of the method: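 Embryos from 5D wild-type adults exposed in plates; DMSO 0.64% v/v final. Sealed, light-protected, 28C, static to 120 hpf. Otic vesicle malformation recorded as binary endpoint; gain-of-signal fitted vs DMSO.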

[3] = Tanguay_ZF_120hpf_BRAI_legacy: (Legacy) Oregon State University Tanguay Lab 120 Hour Post-fertilization zebrafish Assay for Brain Malformation (AID 2283641)
Summary of the method: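 Tropical 5D wild-type zebrafish embryos exposed statically until 120 hpf at 28C, 0.64% DMSO final, sealed and dark. Brain malformation scored present/absent by brightfield at 120 hpf; dead embryos excluded. Trimethyltin chloride 5uM positive control.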

[4] = Tanguay_ZF_120hpf_CFIN_legacy: (Legacy) Oregon State University Tanguay Lab 120 Hour Post-fertilization zebrafish Assay for Caudal Fin Malformation (AID 2283649)
Summary of the method: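 Dechorionated Tropical 5D wild-type embryos, one per well from 6 hpf, static exposure to 120 hpf at 28C in 0.64% DMSO. Caudal fin malformation scored by brightfield as present/absent; not scored in dead embryos.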

[5] = Tanguay_ZF_120hpf_PIG_legacy: (Legacy) Oregon State University Tanguay Lab 120 Hour Post-fertilization zebrafish Assay for Pigmentation Malformation (AID 2283650)
Summary of the method: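 Pronase dechorionation at 4 hpf; embryos plated at 6 hpf, one per well; static exposure, sealed and foil-covered, 28C, to 120 hpf; pigmentation read by brightfield, binary; DMSO 0.64% baseline, 5uM trimethyltin chloride positive control.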

[6] = Tanguay_ZF_120hpf_SWIM_legacy: (Legacy) Oregon State University Tanguay Lab 120 Hour Post-fertilization zebrafish Assay for Swim Bladder Malformation (AID 2283654);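 further: swim bladder malformation in each larva scored yes or no under brightfield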
Summary of the method: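 Embryos lacking chorions were exposed individually and statically to test chemical from 6 to 120 hpf at 28C, with 0.64% DMSO as vehicle. At 120 hpf, swim bladder malformation was recorded as present or absent by brightfield microscopy.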

[7] = Tanguay_ZF_120hpf_TRUN_legacy: (Legacy) Oregon State University Tanguay Lab 120 Hour Post-fertilization zebrafish Assay for Truncated Body (AID 2283655)
Summary of the method: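 Dechorionated Tropical 5D wild-type embryos placed singly from 6 hpf and statically exposed to 120 hpf at 28C, final DMSO 0.64%. Truncated body scored as present/absent by brightfield; not scored in dead embryos.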

[8] = Tanguay_ZF_120hpf_NC_legacy: (Legacy) Oregon State University Tanguay Lab 120 Hour Post-fertilization zebrafish Assay for Notochord and Tail Malformation (AID 2283656)
Summary of the method: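 Dechorionated Tropical 5D wild-type zebrafish embryos, one per well from 6 hpf, statically exposed to 120 hpf at 28C in 0.64% DMSO final. Notochord distortion scored present/absent by brightfield; dead embryos excluded.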

[9] = Tanguay_ZF_120hpf_CIRC_legacy: (Legacy) Oregon State University Tanguay Lab 120 Hour Post-fertilization zebrafish Assay for Circulatory Malformation (AID 2283651)
Summary of the method: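 Read-out: presence or absence of circulatory malformation at 120 hpf, scored by brightfield microscopy, fitted in the gain-of-signal direction against DMSO baseline. Wild-type 5D larvae were exposed from 6 hpf after enzymatic chorion removal.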

[10] = Tanguay_ZF_120hpf_SOMI_legacy: (Legacy) Oregon State University Tanguay Lab 120 Hour Post-fertilization zebrafish Assay for Somite Malformation (AID 2283647)
Summary of the method: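 Dechorionated Tropical 5D wild-type zebrafish embryos, one per well from 6 hpf, statically exposed at 28C to 120 hpf in 0.64% DMSO; somite malformation scored present/absent by brightfield; trimethyltin 5 uM positive control; dead embryos not scored.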

[11] = test system: Thyroperoxidase (TPO), gene 54314; assay: CCTE_Simmons_AUR_rTPO: CCTE's Amplex UltraRed Assay for Thyroperoxidase (TPO) Inhibition, Simmons Lab (AID 2283662);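 on AC50: potency for loss of signal meaning inhibition of peroxidase activity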
Summary of the method: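 Rat thyroid microsomes (5 ug protein) with 25 uM Amplex UltraRed and 300 uM H2O2 in 200 mM phosphate buffer, 30 min at 37C in dark; fluorescence 544/590 nm. Eight concentrations, 5 nM–87.5 uM final, 0.5% DMSO, triplicate biological replicates.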

[12] = Tanguay_ZF_120hpf_PFIN_legacy: (Legacy) Oregon State University Tanguay Lab 120 Hour Post-fertilization zebrafish Assay for Pectoral Fin Malformation (AID 2283648);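 further: each larva judged yes or no for fin defect by brightfield with dead larvae skipped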
Summary of the method: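 5D WT zebrafish; pronase dechorionation 4 hpf; 1 embryo/well at 6 hpf; static exposure to 120 hpf, 28C, sealed, foil-covered; final DMSO 0.64% v/v; 5 uM trimethyltin chloride positive control; fin defect scored yes/no.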

[13] = Tanguay_ZF_120hpf_PE_legacy: (Legacy) Oregon State University Tanguay Lab 120 Hour Post-fertilization zebrafish Assay for Pericardial Edema (AID 2283640)
Summary of the method: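 Tropical 5D wild-type zebrafish embryos were statically exposed until 120 hpf at 28C, with 0.64% DMSO final. Pericardial edema was scored by brightfield as present or absent; endpoints were not scored in dead embryos.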

[14] = read-out: solute carrier (SLC22A6), SLC22A6 (gene 9356); assay: LTEA_HepaRG_SLC22A6: Life Technologies and Expression Analysis (LTEA) Assay for solute carrier (SLC22A6) using HepaRG (AID 2283653; active means hit-call score of the fitted dose curve at least 0.9, where 1 is the maximum; inactive means score below 0.9); settings: mRNA level, 48 h; actives raise or lower the signal
Summary of the method: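 Differentiated HepaRG cells exposed 48 h in serum-free induction medium to 8 half-log concentrations, top 100 uM, in 0.5% DMSO; SLC22A6 mRNA by Fluidigm qRT-PCR normalized to ACTB, GAPDH, POLR2A, fitted bidirectionally versus DMSO.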

[15] = read-out: solute carrier (SLC10A1), SLC10A1 (gene 6554); assay: LTEA_HepaRG_SLC10A1: Life Technologies and Expression Analysis (LTEA) Assay for solute carrier (SLC10A1) using HepaRG (AID 2283657; active means hit-call score of the fitted dose curve at least 0.9, where 1 is the maximum; inactive means score below 0.9); settings: mRNA level, 48 h; actives raise or lower the signal
Summary of the method: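 Transcript levels were measured by qRT-PCR after human HepaRG cells received test chemical for 48 hours, up to 100 uM in half-log dilutions. Values come from bidirectional concentration-response fitting relative to 0.5% DMSO vehicle.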

[16] = read-out: matrix metalloproteinase-1 (MMP1), MMP1 (gene 4312); assay: LTEA_HepaRG_MMP1: Life Technologies and Expression Analysis (LTEA) Assay for matrix metalloproteinase-1 (MMP1) using HepaRG (AID 2283658; active means hit-call score of the fitted dose curve at least 0.9, where 1 is the maximum; inactive means score below 0.9); settings: mRNA level, 48 h; actives raise or lower the signal
Summary of the method: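 Differentiated human HepaRG cells, 48 h post-plating in serum-free induction medium, were exposed 48 h to eight half-log concentrations topping at 100 uM in 0.5% DMSO, duplicate. MMP1 mRNA measured by Fluidigm TaqMan qRT-PCR, normalized to ACTB, GAPDH, POLR2A; bidirectional fits versus DMSO.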

[17] = read-out: ABC Transporter (ABCB1), ABCB1 (gene 5243); assay: CLD_ABCB1_6hr: CellzDirect (CLD) Gene Expression Assay for ABC Transporter (ABCB1) at 6 hours (AID 2283659);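 further: hits raise ABCB1 transcript above the DMSO vehicle baseline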
Summary of the method: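 Primary human hepatocytes (two donor preparations) dosed daily for two days with chemicals at multiple concentrations, 0.2% DMSO vehicle; harvested 6 h post-dose. ABCB1 mRNA induction quantified by qNPA chemiluminescence; gain-of-signal fitted versus DMSO.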

[18] = read-out: Broad substrate specificity ATP-binding cassette transporter ABCG2 (Homo sapiens) (UniProt Q9UNQ0); assay: CLD_ABCG2_6hr: CellzDirect (CLD) Gene Expression Assay for ABC Transporter (ABCG2) at 6 hours (AID 2283660)
Summary of the method: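 Primary human hepatocytes dosed daily with chemicals at multiple concentrations (0.2% DMSO vehicle), harvested 6 h after dosing. ABCG2 mRNA induction read by quantitative nuclease protection assay (qNPA) chemiluminescence; gain of signal fitted against DMSO baseline.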

[19] = read-out: xenobiotic metabolism (CYP1A1), CYP1A1 (gene 1543); assay: CLD_CYP1A1_6hr: CellzDirect (CLD) Gene Expression Assay for xenobiotic metabolism (CYP1A1) at 6 hours (AID 2283661)
Summary of the method: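 Primary human hepatocytes from two donors, compound versus 0.2% DMSO vehicle. CYP1A1 mRNA measured 6 h after dosing by quantitative nuclease protection assay with chemiluminescent read-out; induction fitted relative to DMSO, cytotoxicity flagged by microscopy.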

Measured: AC50

Chain of Broad substrate specificity ATP-binding cassette transporter ABCG2 (Homo sapiens) (Q9UNQ0 whole entry, looked up): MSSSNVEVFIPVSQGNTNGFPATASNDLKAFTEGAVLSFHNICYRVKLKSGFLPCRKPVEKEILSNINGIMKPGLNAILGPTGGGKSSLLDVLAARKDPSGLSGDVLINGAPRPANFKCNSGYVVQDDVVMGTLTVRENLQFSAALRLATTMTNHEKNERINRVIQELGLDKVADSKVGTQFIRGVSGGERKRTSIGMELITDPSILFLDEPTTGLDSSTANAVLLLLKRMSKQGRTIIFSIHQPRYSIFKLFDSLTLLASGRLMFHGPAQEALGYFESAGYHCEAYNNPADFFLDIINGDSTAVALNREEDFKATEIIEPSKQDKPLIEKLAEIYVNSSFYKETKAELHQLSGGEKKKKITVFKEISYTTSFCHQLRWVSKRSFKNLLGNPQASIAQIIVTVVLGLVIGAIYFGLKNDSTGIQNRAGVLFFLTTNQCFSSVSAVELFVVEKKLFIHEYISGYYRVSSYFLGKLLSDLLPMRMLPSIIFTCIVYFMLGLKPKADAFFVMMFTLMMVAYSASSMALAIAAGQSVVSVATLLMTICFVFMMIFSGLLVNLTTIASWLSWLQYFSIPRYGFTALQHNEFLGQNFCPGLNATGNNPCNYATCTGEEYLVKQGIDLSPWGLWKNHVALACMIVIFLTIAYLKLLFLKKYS

N#Cc1ccc(N(CC(N)=O)CC(F)(F)F)cc1C(F)(F)F
inactive: [1] | [2] | [3] | [4] | [5] | [6] | [7] | [8]

O=S(=O)(O)C(F)(F)C(F)(F)C(F)(F)C(F)(F)F
inactive: [1] | [5] | [6] | [7] | [8]

Clc1ccc(C(c2ccccc2Cl)C(Cl)(Cl)Cl)cc1 (centres undefined)
inactive: [2] | [3] | [4] | [5] | [9] | [6] | [7] | [8]

CC(C)(c1ccccc1)c1ccc(O)cc1
inactive: [2] | [10] | [4] | [5] | [6] | [8]
active: [11] 3.55 µM

c1ccc(-c2ccccc2)cc1
inactive: [1] | [2] | [10] | [12] | [5] | [6] | [7] | [11]

CCCCCCCCCC[N+](C)(C)CCCCCCCCCC
active: [11] 43.8 µM
inactive: [1] | [2] | [3] | [4] | [9] | [6] | [7] | [8]

Nn1cnnc1
inactive: [1] | [2] | [3] | [10] | [4] | [6] | [7] | [8]

ClC1=C(Cl)[C@]2(Cl)[C@@H]3[C@@H](Cl)[C@H]4O[C@H]4[C@@H]3C1(Cl)C2(Cl)Cl
inactive: [1] | [2] | [3] | [10] | [7] | [8]

C[C@]12CCC(=O)C=C1CC[C@@H]1[C@@H]2CC[C@]2(C)C(=O)CC[C@@H]12
active: [1] 38.3 µM | [3] 49.8 µM | [12] 35.1 µM | [4] 40.4 µM | [5] 43.9 µM
inactive: [10] | [6] | [7] | [8] | [11]

CC(C)(O)C(=O)Nc1ccc([N+](=O)[O-])c(C(F)(F)F)c1
inactive: [3] | [10] | [5] | [6] | [8]
active: [1] 23.1 µM | [7] 22.1 µM

Sc1ccccc1
inactive: [11]

Clc1ccc(C(Cl)(Cl)Cl)cc1
inactive: [1] | [13] | [10] | [5] | [6] | [7] | [8] | [11]

COS(=O)(=O)OC
active: [11] 27 µM
inactive: [1] | [2] | [10] | [5] | [14] | [6] | [7] | [8] | [15] | [16]

CCOC(=O)C(O)(c1ccc(Cl)cc1)c1ccc(Cl)cc1
inactive: [1] | [2] | [3] | [4] | [5] | [6] | [7] | [8]

C1CC2OC2CC1C1CO1 (centres undefined)
inactive: [1] | [2] | [10] | [12] | [4] | [5] | [6] | [7] | [8]

Oc1ccc(C(c2ccc(O)cc2)(C(F)(F)F)C(F)(F)F)cc1
active: [1] 54.7 µM | [2] 51.7 µM | [4] 54 µM | [5] 56.9 µM | [7] 53 µM | [11] 21.7 µM
inactive: [3] | [9] | [6] | [8]

ClC(Cl)=C(c1ccc(Cl)cc1)c1ccc(Cl)cc1
inactive: [1] | [3] | [10] | [4] | [6] | [7] | [8]

CCC(C)(CC)c1cc(NC(=O)c2c(OC)cccc2OC)on1
not listed: [5] | [9] | [11] | [12] | [13] | [14] | [15] | [16]
inactive: all other assays above

O=C(NC(=O)c1cc(F)c(F)cc1Cl)Nc1cc(F)ccc1N1CCC(C(=O)O)CC1
inactive: [1] | [2] | [10] | [4] | [5] | [6] | [7] | [8]

Source: PubChem BioAssay (EPA / NIEHS)
